NS1 function inh – qHTS Assay for Inhibitors of Influenza NS1 Protein Function; Potency, µM (top dose mostly 46.1 µM), for inactives: top-dose activity, positive = more growth; 270,000 compounds, 0.4% hits; calls by dose curve; note: potency is the fitted concentration of half-maximal effect; actives are rising curves; nearly all actives have a fitted effect of over 50% in size
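Compounds were scored for reversing the slow growth caused by influenza A NS1 in S. cerevisiae, measured by optical density at 600 nm. Assay medium contained 2% galactose at pH 6.0; NS1-free yeast of the same strain were the positive control.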
CHX counter – Cycloheximide Counterscreen for Small Molecule Inhibitors of Shiga Toxin. cell reporter, cycloheximide protein synthesis inhibition counterscreen. max response, %. 300,000 compounds, 12% hits; in the data active = max response mostly above about 13%, no sharp cut-off; inactive = mostly below about 14%; note: read at 38.3 µM for the half of the compounds with a filed dose; 0% is about no effect
Pf growth 48h – Primary qHTS for delayed death inhibitors of the malarial parasite plastid, 48 hour incubation. 310,000 compounds, 5.9% hits. P. falciparum luciferase growth in erythrocytes, 48 h. Potency, µM (highest dose often 28.7 µM), inactives show at the highest dose activity change, negative = inhibition, actives largely listed as inhibitors. AID 504832, 2011; note: potency is the fitted concentration of half-maximal effect; % is set by controls: 0 for no effect and ±100 for the full control effect
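Growth was read as firefly luciferase luminescence after a 48 h, 37 C, 5% CO2 exposure of compounds to reporter-bearing P. falciparum cultures (0.1% parasitemia, 2% hematocrit final) in Albumax-supplemented RPMI 1640.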
Shiga inhibitor – A qHTS for Small Molecule Inhibitors of Shiga Toxin | Vero cells, Shiga toxin protein synthesis inhibition reporter | inhibition, % at 38.7 µM | 290,000 compounds, 9.2% hits | AID 2315, 2010; in the data active = inhibition mostly above about 28%, no sharp cut-off; inactive = mostly below about 43%; note: 0% is about no effect
Pf growth 96h – Primary qHTS for delayed death inhibitors of the malarial parasite plastid, 96 hour incubation; Potency, µM (titrated, usually from 28.7 µM), without a hit: top-dose activity change, negative = inhibition, usual class: inhibitors; 320,000 compounds, 6.9% hits; P. falciparum luciferase reporter growth, 96 h; note: potency is the fitted concentration of half-maximal effect; % is set by controls: 0 for no effect and ±100 for the full control effect
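P. falciparum expressing integrated firefly luciferase grown in erythrocytes (2% hematocrit, 0.05% parasitemia final) with compounds for 96 hours at 37 C, 5% CO2. Growth inhibition read as loss of luminescence after adding luciferase detection reagent.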
An asterisk follows results filed as active; i = inactive; ? = inconclusive; . = no result given; [ ] = remark or other dose. Shown are actives, neighbours in structure and some others; about 21% of the full set was active somewhere. Unless noted, calls come from the whole dose curve; as a rule, active = well fitted inhibition curve with a large enough effect; inconclusive = small, poorly fitted or top-dose-only effect, or another doubt; inactive = no such curve, though single readings can be large or run the other way.

SMILES	NS1 function inh	CHX counter	Pf growth 48h	Shiga inhibitor	Pf growth 96h
COc1ccc2nc(Nc3nc(CSc4nc5ccccc5[nH]4)cc(=O)[nH]3)nc(C)c2c1	?	-4.8	?	-9.3	10.4µM*
O=C(NC(=S)Nc1cccc([N+](=O)[O-])c1)C1CCCC1	-16.9%	33.9*	13.6%	52.2*	-17.7%
Cc1ccc(C2CC(C(F)(F)F)n3nc(C(=O)NCC4CCCO4)cc3N2)cc1 (stereo unspecified)	-60.9%	0.9	-17.1%	-5.7	.
Cn1c(SCc2ccccc2Br)nc2ccccc2c1=O	0.2%	-3.3	13.1%	-8.0	?
Fc1ccc(C2=NCCC(c3ccccc3)O2)cc1 (stereo unspecified)	.	17.3	.	i	.
CCC1(C(=O)OC)NC(c2ccccc2OC)C2C(=O)N(C)C(=O)C21 (stereo unspecified)	5.2%	-3.9	9.3%	-26.5	-8.6%
COc1ccc(-c2nnc(SCC(=O)N3CCCC3)o2)cc1	5.6%	32.5*	83.3%	66.6*	-18.0%
CSc1nnc(Cn2c(=O)sc3ccccc32)n1CCc1ccccc1	-44.6%	-8.3	.	-14.6	13.1µM*
Nc1ccccc1C(=O)/C=C/c1ccc2c(c1)OCO2	-5.9%	69.0*	220.9%	116.4*	73.3%
CC(C)c1ccc(NC(=O)C2=NNC(=O)CC2)cc1	-2.1%	37.7*	100.3%	97.4*	140.0%
CCN(CC)C(=O)c1cnn(-c2ccccc2)c1NC(=O)c1cccs1	-0.4%	-3.6	-2.6%	4.1	6.3%
Cc1ccc2c(CC(=O)N(C)c3c(N)n(Cc4ccccc4)c(=O)[nH]c3=O)coc2c1	.	.	6.3%	.	9.7%
CCCn1nnc2ccccc2c1=O	1.0%	6.5	36.6%	-7.4	27.4%
CC(C)CN(CCNC(=O)CN1C(=O)COc2ccc(S(=O)(=O)N3CCC(C)CC3)cc21)CC(C)C	-6.4%	0.4	?	-0.8	11.7µM*
CC1=C(/C=C/C(C)=C/C=C/C(C)=C/C(=O)Oc2c(C)c(C)c3c(c2C)CC[C@@](C)(CCC[C@H](C)CCC[C@H](C)CCCC(C)C)O3)C(C)(C)CCC1	.	.	-0.8%	.	10.0%
Cc1nn(-c2ccccc2)c(C)c1/C=N/NC(=O)c1cc(-c2ccc(Br)s2)[nH]n1	10.8%	-0.7	-8.3%	-4.7	-9.1%
COc1ccccc1[C@@H]1C(c2cccc(Cl)c2)=NN(c2ccc(Br)cc2)[C@H]1C(=O)N1CCOC1=O	5.9%	-1.7	?	-11.6	?
Cc1cccc(C(=O)NNC(=O)c2ccco2)c1	-0.3%	3.2	7.1%	2.1	-3.7%
COc1ccc(CN(C(=O)c2oc3cc(C)c(C)cc3c2C)C2CCS(=O)(=O)C2)cc1OC (stereo unspecified)	-12.3%	-2.1	?	0.7	2.94µM*
CSc1nnc2c(n1)OC=Nc1ccc(Br)cc1-2	-2.7%	-1.3	-10.5%	56.7	-1.3%
Cc1cn2nc(N)c3ccccc3c2n1	-3.6%	18.9*	8.4%	28.9	91.7%
Cc1ccc(C(=O)NNC(=O)c2ccc(NC(=O)C(C)(C)C)cc2)cc1	17.3%	0.7	5.9%	2.4	14.7µM*
COc1ccc(/C(C)=N/NC(=O)c2ccccc2OCc2ccccc2)c(OC)c1	-19.7%	33.0*	?	165.4*	19.3%
CCOc1cc(C(=O)N=c2sccn2C)ccc1OC(F)F	9.4%	35.4*	-7.0%	71.3	-11.2%
CC(=O)Nc1ccc(OC(=O)c2ccccc2OC(C)=O)cc1	.	.	-0.6%	.	?
SMILES	NS1 function inh	CHX counter	Pf growth 48h	Shiga inhibitor	Pf growth 96h
O=C(Cc1cccs1)NCc1cc(Cl)cc(Cl)c1	-13.0%	44.1*	.	51.6*	6.4%
NC(=O)c1c(N)sc2c1CCCCC2	-30.9%	1.3	5.8%	-7.8	?
O=C(c1ccc(S(=O)(=O)c2ccccc2)cc1)N1CCc2ccccc2C1	-8.0%	-4.2	-8.2%	-4.1	56.2%
CC1(C)CC(=O)C2=C(C1)Nc1ccccc1NC2c1cccc(F)c1 (stereo unspecified)	11.4%	-2.9	-22.9%	-15.2	-11.1%
CC(C(=O)N1CCc2ccccc21)N1CCN(Cc2ccccc2)CC1 (stereo unspecified)	-1.4%	-2.4	?	-6.7	?
CCCOc1ccc(C(=O)NNC(=S)NC(=O)c2ccccc2)cc1	-101.2%	7.5	10.4µM*	3.8	3.29µM*
C/C=C/c1ccc(OCC(=O)OCC)c(OC)c1	-1.8%	13.6*	?	37.0	14.5%
CCCOC(=O)c1c(N)sc2c1CCC2	-1.3%	-2.5	-3.1%	10.2	?
